Experimental findings from PubChem BioAssay (EPA / NIEHS) are described below.

Structures are written as SMILES. Results filed as inconclusive are left out. Active and inactive are the calls of the source. The calls were made as follows, unless noted: active = hit-call score of the fitted dose curve at least 0.9, where 1 is the maximum; inconclusive = response in the unintended direction; inactive = score below 0.9.

Experiment [1] concerns the target Glucocorticoid receptor (Homo sapiens) (UniProt P04150). Description: ATG_GR_TRANS: Attagene TRANS-FACTORIAL HepG2 Assay for human Glucocorticoid Receptor (GR) (AID 2282978).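 Also: activators score as hits since higher reporter transcript over DMSO is fitted.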 The following applies: HepG2 Attagene TRANS GR reporter, mRNA transcription. The essentials:
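Transient MRTU transfection of HepG2 (GAL4-UAS reporters, exogenous NR-GAL4 chimeras), 24 h dosing. Readout: reporter transcript via RT-PCR + capillary electrophoresis fluorescence. Positive direction vs DMSO baseline.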

In experiment [2] the target is Oxysterols receptor LXR-alpha (Homo sapiens) (UniProt Q13133). Description: ATG_LXRa_TRANS: Attagene TRANS-FACTORIAL HepG2 Assay for human Liver X Receptor alpha (LXRa) (AID 2282980). The following applies: HepG2 Attagene TRANS reporter, LXRa transactivation. A digest of the protocol:
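In this multiplexed TRANS system, compounds act on HepG2 cells carrying GAL4-UAS reporter units and a receptor-GAL4 fusion for 24 h. Induced reporter RNA is amplified, fluorescently labelled and sized by capillary electrophoresis, with DMSO as baseline.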

Experiment [3] deals with Hepatocyte nuclear factor 4-alpha (Homo sapiens) (UniProt P41235). Description: ATG_HNF4a_TRANS: Attagene TRANS-FACTORIAL HepG2 Assay for human Hepatocyte Nuclear Factor 4 alpha (HNF4a) (AID 2282982). The following applies: HepG2 HNF4a transactivation reporter, mRNA readout. The essentials:
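In this trans-factorial format, a chimeric HNF4a-GAL4 fusion drives a GAL4-UAS reporter in transfected HepG2 liver cells. After 24 h treatment, reporter mRNA induction is measured by RT-PCR with capillary electrophoresis, relative to DMSO.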

Experiment [4] concerns the target Transcriptional activator Myb (Homo sapiens) (UniProt P10242). Description: ATG_Myb_CIS: Attagene CIS-FACTORIAL HepG2 Assay for human Myeloblastosis (Myb) Proto-Oncogene Transcription Factor (AID 2282986; active = hit-call score of the fitted dose curve at least 0.9, where 1 is the maximum; inactive = score below 0.9). The following applies: HepG2 Attagene CIS-FACTORIAL Myb reporter transcription; actives raise or lower the signal. A digest of the protocol: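 HepG2, transient MRTU transfection (cis-element promoters, endogenous TF activity), 24 h compound exposure. Readout: reporter mRNA via RT-PCR, 6-FAM labeling, HpaI digest, capillary electrophoresis. Gain/loss fit vs DMSO.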

For experiment [5], the target named is Nuclear respiratory factor 1 (Homo sapiens) (UniProt Q16656). Description: ATG_NRF1_CIS: Attagene CIS-FACTORIAL HepG2 Assay for human Nuclear Respiratory Factor 1 (NRF1) Orphan Gene (AID 2282987; active = hit-call score of the fitted dose curve at least 0.9, where 1 is the maximum; inactive = score below 0.9). The following applies: HepG2 NRF1 cis-element reporter, Attagene multiplex; actives raise or lower the signal. The essentials: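 Endogenous NRF1-driven reporter transcription measured in transiently transfected human HepG2 liver cells. Readout: reporter mRNA by RT-PCR and capillary electrophoresis with fluorescence detection, 24 h post-dosing. Gain or loss of signal fitted relative to DMSO baseline.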

The target of experiment [6] is Oxysterols receptor LXR-beta (Homo sapiens) (UniProt P55055). Description: ATG_LXRb_TRANS: Attagene TRANS-FACTORIAL HepG2 Assay for human Liver X Receptor beta (LXRb) (AID 2282981). The following applies: HepG2 Attagene TRANS GAL4-LXRb reporter, mRNA. The essentials:
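Measures induction of a Gal4-driven reporter transcript in HepG2 cells expressing an exogenous LXRb-Gal4 fusion. Cells are exposed to compound for 24 h before RNA isolation and RT-PCR with capillary electrophoresis detection.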

Experiment [7] in a line: ATG_M_32_TRANS: Attagene TRANS-FACTORIAL HepG2 Assay for M32 Transcription Factor (Internal Marker) (AID 2282984).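 Also: transcript level of a background control reporter unit measured by RT-PCR and capillary electrophoresis.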 The following applies: HepG2 Attagene TRANS M32 internal marker reporter. A digest of the protocol:
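After 24 h dosing of transfected HepG2 cells, total RNA was reverse-transcribed, reporter sequences PCR-amplified, 6-FAM labelled by primer extension and HpaI-digested before capillary electrophoresis. Signal increase over DMSO was fitted.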

Experiment [8] has as its target Nuclear receptor subfamily 4 group A member 2 (Homo sapiens) (UniProt P43354). Description: ATG_NURR1_TRANS: Attagene TRANS-FACTORIAL HepG2 Assay for human Nuclear Receptor Related Protein 1 (NURR1) (AID 2282985). The following applies: HepG2 Attagene TRANS reporter, mRNA readout. The essentials: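 Chimeric NR-Gal4 fusion activity measured in HepG2 after 24 h treatment. Reporter transcripts detected by RT-PCR and capillary electrophoresis fluorescence; positive-direction curve fitting against DMSO.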

Experiment [9] can be described thus: ATG_M_06_TRANS: Attagene TRANS-FACTORIAL HepG2 Assay for M06 Transcription Factor (Internal Marker) (AID 2282983). The following applies: HepG2 Attagene TRANS M06 internal marker reporter. The essentials: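 Multi-reporter-transfected HepG2, 24 h treatment; reporter transcripts quantified via RT-PCR, primer-extension labelling and CE. DMSO-normalized gain-of-signal fit.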

Sequence of Transcriptional activator Myb (Homo sapiens) (P10242 whole entry, looked up): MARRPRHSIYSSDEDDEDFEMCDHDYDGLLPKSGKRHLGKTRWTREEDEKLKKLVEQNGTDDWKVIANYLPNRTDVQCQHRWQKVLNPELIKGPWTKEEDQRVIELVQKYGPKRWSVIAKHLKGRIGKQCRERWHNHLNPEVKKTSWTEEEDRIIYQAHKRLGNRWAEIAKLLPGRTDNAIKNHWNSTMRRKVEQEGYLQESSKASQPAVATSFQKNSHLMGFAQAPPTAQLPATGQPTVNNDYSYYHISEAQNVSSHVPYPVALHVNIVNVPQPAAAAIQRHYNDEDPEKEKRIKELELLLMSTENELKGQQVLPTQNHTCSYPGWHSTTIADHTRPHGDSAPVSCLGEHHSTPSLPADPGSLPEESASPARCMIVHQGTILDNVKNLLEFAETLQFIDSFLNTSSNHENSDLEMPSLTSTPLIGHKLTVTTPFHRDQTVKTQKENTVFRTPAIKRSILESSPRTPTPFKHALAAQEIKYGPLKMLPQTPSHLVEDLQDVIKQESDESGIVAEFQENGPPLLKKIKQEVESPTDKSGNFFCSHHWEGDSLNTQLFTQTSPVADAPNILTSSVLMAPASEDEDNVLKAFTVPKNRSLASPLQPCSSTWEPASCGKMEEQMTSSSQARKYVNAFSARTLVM
Sequence of Glucocorticoid receptor (Homo sapiens) (P04150 whole entry, looked up, the tested form may be a part): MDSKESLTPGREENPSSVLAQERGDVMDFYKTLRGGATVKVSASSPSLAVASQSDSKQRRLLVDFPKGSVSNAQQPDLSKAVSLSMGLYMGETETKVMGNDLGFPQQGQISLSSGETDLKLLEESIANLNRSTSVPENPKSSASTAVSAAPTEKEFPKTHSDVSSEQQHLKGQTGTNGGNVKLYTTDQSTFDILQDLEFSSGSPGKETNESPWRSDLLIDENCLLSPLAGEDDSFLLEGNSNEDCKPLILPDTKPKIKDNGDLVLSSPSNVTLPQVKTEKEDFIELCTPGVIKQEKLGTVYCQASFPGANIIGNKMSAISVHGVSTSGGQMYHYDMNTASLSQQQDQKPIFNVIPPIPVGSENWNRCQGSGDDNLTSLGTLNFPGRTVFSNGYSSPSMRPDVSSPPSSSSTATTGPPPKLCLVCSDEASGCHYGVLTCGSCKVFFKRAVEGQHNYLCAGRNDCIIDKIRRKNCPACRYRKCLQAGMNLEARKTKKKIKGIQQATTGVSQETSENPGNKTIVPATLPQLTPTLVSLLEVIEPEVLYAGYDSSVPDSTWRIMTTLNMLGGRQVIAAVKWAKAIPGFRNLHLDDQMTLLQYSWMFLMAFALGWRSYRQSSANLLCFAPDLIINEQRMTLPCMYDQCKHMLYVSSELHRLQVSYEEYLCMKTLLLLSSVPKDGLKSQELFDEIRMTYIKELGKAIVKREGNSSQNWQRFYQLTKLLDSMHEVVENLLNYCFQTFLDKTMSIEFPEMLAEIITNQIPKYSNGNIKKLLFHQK
Sequence of Oxysterols receptor LXR-beta (Homo sapiens) (P55055 whole entry, looked up, the tested form may be a part): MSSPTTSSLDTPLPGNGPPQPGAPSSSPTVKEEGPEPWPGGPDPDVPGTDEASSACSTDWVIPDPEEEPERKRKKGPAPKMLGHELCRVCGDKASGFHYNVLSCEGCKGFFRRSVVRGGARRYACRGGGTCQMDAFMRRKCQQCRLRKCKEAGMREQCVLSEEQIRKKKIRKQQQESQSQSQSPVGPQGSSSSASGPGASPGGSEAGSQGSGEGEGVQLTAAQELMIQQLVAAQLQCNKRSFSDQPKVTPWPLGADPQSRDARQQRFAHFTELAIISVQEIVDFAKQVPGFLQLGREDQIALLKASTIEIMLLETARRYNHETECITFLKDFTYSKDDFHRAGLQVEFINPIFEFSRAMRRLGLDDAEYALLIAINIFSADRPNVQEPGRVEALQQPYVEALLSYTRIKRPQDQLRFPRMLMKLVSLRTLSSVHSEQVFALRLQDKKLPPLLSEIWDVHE
Sequence of Nuclear respiratory factor 1 (Homo sapiens) (Q16656 whole entry, looked up): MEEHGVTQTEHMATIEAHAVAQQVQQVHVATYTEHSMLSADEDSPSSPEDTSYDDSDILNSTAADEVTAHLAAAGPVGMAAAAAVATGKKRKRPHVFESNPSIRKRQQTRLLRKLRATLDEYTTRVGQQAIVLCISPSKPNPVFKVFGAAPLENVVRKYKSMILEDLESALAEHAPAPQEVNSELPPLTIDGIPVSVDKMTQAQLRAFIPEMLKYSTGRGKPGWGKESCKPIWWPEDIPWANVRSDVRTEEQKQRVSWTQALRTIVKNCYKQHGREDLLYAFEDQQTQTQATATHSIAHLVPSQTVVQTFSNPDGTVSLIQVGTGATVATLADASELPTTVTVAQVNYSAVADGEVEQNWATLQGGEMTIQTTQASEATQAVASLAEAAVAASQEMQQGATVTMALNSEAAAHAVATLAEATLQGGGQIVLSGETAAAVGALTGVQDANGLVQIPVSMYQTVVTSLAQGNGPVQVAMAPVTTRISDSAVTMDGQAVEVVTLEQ
Sequence of Nuclear receptor subfamily 4 group A member 2 (Homo sapiens) (P43354 whole entry, looked up, the tested form may be a part): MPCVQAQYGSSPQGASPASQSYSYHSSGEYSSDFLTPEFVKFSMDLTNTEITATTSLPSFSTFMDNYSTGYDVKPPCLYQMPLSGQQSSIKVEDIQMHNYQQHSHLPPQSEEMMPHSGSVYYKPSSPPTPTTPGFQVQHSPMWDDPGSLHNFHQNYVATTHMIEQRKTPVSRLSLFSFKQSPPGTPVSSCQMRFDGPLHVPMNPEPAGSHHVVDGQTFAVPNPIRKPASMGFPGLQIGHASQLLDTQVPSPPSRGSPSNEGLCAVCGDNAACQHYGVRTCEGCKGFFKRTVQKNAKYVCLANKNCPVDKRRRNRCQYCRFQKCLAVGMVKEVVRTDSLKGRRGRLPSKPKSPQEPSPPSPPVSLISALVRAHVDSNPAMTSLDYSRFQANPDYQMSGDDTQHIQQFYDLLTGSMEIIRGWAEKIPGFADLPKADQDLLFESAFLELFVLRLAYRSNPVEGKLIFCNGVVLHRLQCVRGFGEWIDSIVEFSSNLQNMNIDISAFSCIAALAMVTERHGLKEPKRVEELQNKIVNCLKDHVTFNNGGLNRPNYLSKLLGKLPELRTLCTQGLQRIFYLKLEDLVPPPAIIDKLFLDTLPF
Sequence of Hepatocyte nuclear factor 4-alpha (Homo sapiens) (P41235 whole entry, looked up, the tested form may be a part): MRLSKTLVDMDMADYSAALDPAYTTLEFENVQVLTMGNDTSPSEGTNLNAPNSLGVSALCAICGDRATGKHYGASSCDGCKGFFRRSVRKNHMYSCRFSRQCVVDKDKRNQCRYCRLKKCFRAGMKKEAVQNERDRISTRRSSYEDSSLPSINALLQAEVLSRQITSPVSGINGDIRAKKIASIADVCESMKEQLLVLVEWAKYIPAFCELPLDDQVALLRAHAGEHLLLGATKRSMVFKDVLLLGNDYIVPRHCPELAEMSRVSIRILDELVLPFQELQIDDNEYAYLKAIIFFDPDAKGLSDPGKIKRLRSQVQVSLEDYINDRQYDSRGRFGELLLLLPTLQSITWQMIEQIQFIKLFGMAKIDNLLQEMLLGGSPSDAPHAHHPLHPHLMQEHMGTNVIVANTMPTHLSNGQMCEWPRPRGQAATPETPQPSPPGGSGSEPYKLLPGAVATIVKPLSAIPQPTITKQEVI
Sequence of Oxysterols receptor LXR-alpha (Homo sapiens) (Q13133 whole entry, looked up, the tested form may be a part): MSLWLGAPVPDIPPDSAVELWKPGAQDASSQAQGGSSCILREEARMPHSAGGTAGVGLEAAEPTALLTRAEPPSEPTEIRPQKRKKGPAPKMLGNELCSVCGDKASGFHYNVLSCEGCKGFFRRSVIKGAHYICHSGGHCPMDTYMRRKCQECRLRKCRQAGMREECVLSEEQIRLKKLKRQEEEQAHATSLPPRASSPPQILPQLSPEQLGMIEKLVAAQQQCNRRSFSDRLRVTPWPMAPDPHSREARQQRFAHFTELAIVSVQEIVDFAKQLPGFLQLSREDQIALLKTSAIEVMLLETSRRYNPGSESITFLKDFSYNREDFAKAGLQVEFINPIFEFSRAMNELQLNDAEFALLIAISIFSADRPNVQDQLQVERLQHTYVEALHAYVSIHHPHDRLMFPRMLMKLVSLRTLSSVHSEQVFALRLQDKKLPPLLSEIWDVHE

For `CC1(C)S[C@@H]2[C@H](NC(=O)COc3ccccc3)C(=O)N2[C@H]1C(=O)O`, the molecule was classed as inactive in experiment [1], in experiment [2], in experiment [3], in experiment [4] and in [5].

Turning to `CNC(=S)NN`, the call in experiment [1], in experiment [2], in experiment [6], in experiment [7], in experiment [8] and in [4] was inactive. In addition, the molecule was called inactive in experiment [5].

In the case of `Cc1ccc([N+](=O)[O-])cc1S(=O)(=O)O`, the molecule was classed as inactive in experiment [1], in experiment [2], in experiment [6], in [3], in experiment [8] and in [5]. Further, the half-maximal activity concentration (AC50) in [4] is 191 µM (active).

Turning to `CCCCC(CC)COC(=O)c1ccccc1O` (stereo not drawn), the molecule was called inactive in experiment [1], in experiment [2], in experiment [3], in experiment [9], in [7] and in [8]. In addition, the molecule was classed as inactive in [4] and in experiment [5].

Consider `C=CC=CC=CCCCCC`, for which the outcome in experiment [1], in [2], in [3], in experiment [7], in experiment [8] and in [4] was inactive. In experiment [5], the result was inactive.

`CCN(CC)c1ccc(C(=O)c2ccccc2C(=O)O)c(O)c1`: the result in [1], in experiment [2], in experiment [3], in experiment [9], in experiment [7] and in experiment [4] was inactive. Besides, the call in [5] was inactive.

On to `C=CCOCC(O)CCl` (stereo not drawn), for which the molecule was classed as inactive in [1], in experiment [2], in experiment [3], in experiment [9], in experiment [7] and in experiment [8]. Further, the result in experiment [4] and in experiment [5] was inactive.

On to `Nc1ccc2cc3ccccc3cc2c1`, for which the outcome in experiment [1], in [2], in experiment [6], in experiment [9], in experiment [7] and in experiment [8] was inactive. For the same molecule, the molecule was called inactive in [4] and in [5].

In the case of `CCCCC/C=C\CCC=O`, the call in experiment [1], in [2], in experiment [6], in experiment [7], in [8] and in [4] was inactive.

As to `CCCCCCCCCCCCCCCC(=O)OCC`, the molecule was called inactive in experiment [1], in experiment [2], in [6], in experiment [7], in experiment [8] and in [4]. Also, in [5], the molecule was classed as inactive.

On to `CC(C)C1=CC2=CC[C@@H]3[C@](C)(CCC[C@@]3(C)C(=O)O)[C@H]2CC1`, for which the molecule was called inactive in experiment [1], in experiment [3], in experiment [9], in [4] and in experiment [5]. Also, the AC50 in experiment [2] was 26.8 µM (active); in [8] it was 111 µM (active).

With `CCCCCC/C=C/C=O`, the result in experiment [1], in experiment [2], in experiment [6], in [3], in experiment [7] and in experiment [4] was inactive. The molecule was classed as inactive in experiment [5].

With `O=C(O)CCCC[C@@H]1SC[C@@H]2NC(=O)N[C@@H]21`, the result in experiment [1], in [2], in experiment [6], in experiment [7], in experiment [4] and in experiment [5] was inactive.

With `CC(C)(C)c1ccc(N)cc1`, the result in experiment [1], in [2], in experiment [6], in [3], in experiment [7] and in [8] was inactive. In addition, the molecule was classed as inactive in experiment [4] and in [5].

Take `CCCCCCCOC(=O)CCC`: the outcome in [1], in experiment [2], in experiment [6], in experiment [8], in [4] and in experiment [5] was inactive.

Consider `C=C(C)c1cccc(C(C)(C)N=C=O)c1`, for which the molecule was called inactive in experiment [1], in [2], in [6], in experiment [3], in experiment [7] and in experiment [4]. Moreover, the call in [5] was inactive.

`C=C(C)CCO`: the molecule was called inactive in experiment [1], in experiment [2], in [6], in experiment [7], in experiment [8] and in [4]. The outcome in experiment [5] was inactive.

Regarding `CC1(C)O[C@@H]2C[C@H]3[C@@H]4C[C@H](F)C5=CC(=O)CC[C@]5(C)[C@H]4[C@@H](O)C[C@]3(C)[C@]2(C(=O)CO)O1`, the AC50 in experiment [1] is 0.0728 µM (active). Also, the result in experiment [2], in [6], in experiment [9], in experiment [7], in experiment [8] and in [4] was inactive. Moreover, the outcome in experiment [5] was inactive.

Consider `CC(C)CC(O)Cc1ccccc1` (stereo not drawn), for which the result in experiment [1], in experiment [2], in experiment [3], in experiment [9], in experiment [7] and in experiment [4] was inactive. Besides, the result in experiment [5] was inactive.

For `NC(=O)NNC(N)=O`, the result in experiment [1], in experiment [2], in experiment [3], in experiment [7], in [8] and in experiment [4] was inactive.

On to `CC1(C)O[C@@H]2C[C@H]3[C@@H]4C[C@H](F)C5=CC(=O)C=C[C@]5(C)[C@@]4(F)[C@@H](O)C[C@]3(C)[C@]2(C(=O)CO)O1`, for which the AC50 in [1] is 0.0525 µM (active). In addition, the call in [2], in experiment [6], in [9], in experiment [7] and in experiment [4] was inactive.

Consider `CCCOC(=O)CCCCC(=O)OCCC`, for which the molecule was called inactive in experiment [1], in experiment [2], in experiment [6], in [3], in [7] and in [8]. Further, the result in [5] was inactive.

For `CCCCCCCCCCCCCCCCCC#N`, the molecule was called inactive in [1], in experiment [2], in experiment [3], in experiment [7], in experiment [8] and in [4]. Moreover, the molecule was classed as inactive in experiment [5].

For `CC(=O)c1ccc[nH]1`, the call in [1], in experiment [2], in experiment [6], in experiment [4] and in experiment [5] was inactive.

In the case of `CC(C)c1ccc2cc(C(C)C)ccc2c1`, the outcome in [1], in experiment [6], in experiment [3], in experiment [9], in [8] and in experiment [4] was inactive. In [5], the molecule was classed as inactive.

With `CCC(CO)CO`, the molecule was classed as inactive in experiment [1], in experiment [6], in [3], in experiment [7], in experiment [8] and in experiment [4]. Besides, in experiment [5], the result was inactive.

`CCC(=O)Oc1ccc(/C(CC)=C(\CC)c2ccc(OC(=O)CC)cc2)cc1`: the result in [1], in experiment [6], in [3] and in [4] was inactive. For the same molecule, the AC50 is 26.1 µM (active) in experiment [8] and 26.9 µM (active) in experiment [5].

For `CC(C)CCCCCOC(=O)CCS`, the call in experiment [1], in [6], in [3], in experiment [7], in experiment [4] and in experiment [5] was inactive.

Turning to `CC(=O)c1ccc2c(c1)CCCC2`, the molecule was classed as inactive in [1], in [6], in [7], in experiment [4] and in [5].

With `O=C1CCC(=O)N1Cl`, the result in [1], in experiment [6], in experiment [3], in experiment [9], in experiment [7] and in [8] was inactive. Also, the call in experiment [4] and in [5] was inactive.

The AC50 is the concentration giving half of the maximal activity seen.
